In article PMC4336329 (PLoS ONE, 2015):
The campaign covered roughly 310,000 compounds. About 14,000 (4.5%) showed an effect of 50% or more. Effects have a minus sign here. Only a selection was taken, and strong results are over-represented in it overall.

Biological target: human ether-à-go-go-related gene (hERG) potassium channel (human, UniProt Q12809)
Assay: primary screen, population patch clamp on CHO cells stably expressing hERG; higher = less effect of the substance
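Note: peak tail current of the secondary pulse compared with the same well before compound.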

Chain of human ether-à-go-go-related gene (hERG) potassium channel (Q12809 whole entry, looked up): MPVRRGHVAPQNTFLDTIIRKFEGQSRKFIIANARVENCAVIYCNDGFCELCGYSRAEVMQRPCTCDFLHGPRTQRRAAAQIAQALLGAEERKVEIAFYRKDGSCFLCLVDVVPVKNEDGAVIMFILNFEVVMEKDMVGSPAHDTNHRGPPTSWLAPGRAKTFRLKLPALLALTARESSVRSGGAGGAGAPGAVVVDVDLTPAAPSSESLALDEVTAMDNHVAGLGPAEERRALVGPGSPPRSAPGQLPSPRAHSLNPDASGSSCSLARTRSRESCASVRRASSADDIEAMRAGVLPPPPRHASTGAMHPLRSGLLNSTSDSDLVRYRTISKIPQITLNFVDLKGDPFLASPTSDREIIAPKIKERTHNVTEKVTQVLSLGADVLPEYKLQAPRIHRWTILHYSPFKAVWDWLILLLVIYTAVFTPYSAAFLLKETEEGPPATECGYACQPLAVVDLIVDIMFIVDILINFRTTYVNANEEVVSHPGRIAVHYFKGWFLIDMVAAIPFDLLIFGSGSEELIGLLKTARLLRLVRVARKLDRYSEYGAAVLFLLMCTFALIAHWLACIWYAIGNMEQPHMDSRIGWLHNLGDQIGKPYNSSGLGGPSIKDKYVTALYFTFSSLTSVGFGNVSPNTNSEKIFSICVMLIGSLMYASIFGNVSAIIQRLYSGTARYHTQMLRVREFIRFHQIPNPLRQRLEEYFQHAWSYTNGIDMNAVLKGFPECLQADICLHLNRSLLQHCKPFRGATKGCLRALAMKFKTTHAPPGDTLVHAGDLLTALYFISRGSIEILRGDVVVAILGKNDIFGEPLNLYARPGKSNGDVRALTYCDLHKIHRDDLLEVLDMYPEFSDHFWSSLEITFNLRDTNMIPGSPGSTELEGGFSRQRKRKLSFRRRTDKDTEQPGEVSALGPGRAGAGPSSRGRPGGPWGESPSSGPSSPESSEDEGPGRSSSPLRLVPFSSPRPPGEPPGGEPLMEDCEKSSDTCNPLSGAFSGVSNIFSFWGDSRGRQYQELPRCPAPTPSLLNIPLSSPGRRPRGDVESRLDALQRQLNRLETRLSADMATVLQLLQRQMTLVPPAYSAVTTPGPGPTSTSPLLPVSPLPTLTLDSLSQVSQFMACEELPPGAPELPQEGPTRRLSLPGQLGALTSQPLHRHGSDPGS

Compound | hERG current change (%, negative = inhibition) at 10uM
O=C(c1cc(-c2ccc(Cl)cc2Cl)on1)N1CCCC1 | -0.203%
N#Cc1ccccc1CSc1nc2ccsc2c(=O)n1Cc1ccccn1 | -10.9%
CC(C)(C)S(=O)(=O)c1ccc(S(=O)(=O)C(C)(C)C)s1 | 22.8%
COc1cc(C(=O)NCCCN2CCCC2=O)cc(OC)c1OC | -2.96%
COc1cccc(CC(=O)Nc2ccc3nc(C)sc3c2)c1 | 8.73%
NC(=O)C1CCN(C(=O)CN(C2CCCCC2)S(=O)(=O)c2ccc(F)cc2)CC1 | -13.4%
O=c1c2ccccc2nc(/C=C/c2ccc([N+](=O)[O-])o2)n1CCCO | -51.7%
COCCC1CCCCN1C(=O)c1cccc(OC2CCN(C3CCCC3)CC2)c1 (stereo not shown) | 17.6%
COc1ccccc1Nc1nc(N)nc(CCl)n1 | 3.4%
CN(C)P(=O)(NC(=O)c1cccn1C)N(C)C | 47.3%
O=[N+]([O-])c1cccnc1N1CCCCC1 | 5.7%
Cc1ccc2c(c1)[C@@H]1CN(C)CC[C@@H]1N2C(=O)Nc1cccc(C(F)(F)F)c1 | -38.5%
CCC(C)NC(=S)N(CCc1ccccc1)Cc1cc2cc(OC)c(OC)cc2[nH]c1=O (stereo not shown) | -32.4%
O=C(NC1CCCCCC1)C1CCN(S(=O)(=O)c2cnc[nH]2)CC1 | 8.78%
Cc1cc(N2CCN(C)CC2)nc2ccc(NC(=S)N3CCCCCC3)cc12 | -67.2%
COC(=O)C1=C(C)N(Cc2ccccc2)C(=O)/C1=C\c1ccco1 | 2.06%
CCn1c2ccc(C)cc2c2nnc(SCCN3CCOCC3)nc21 | -13.8%
CCCCC(=O)NC(=S)Nc1ccc(NC(=O)C(C)C)c(OC)c1 | 21.2%
CCN1CCN(c2nc3ccccc3nc2C(C#N)C(=O)OCc2ccccc2)CC1 (stereo not shown) | -73.7%
CSc1ccccc1NC(=O)c1cc(S(=O)(=O)N(C)C)ccc1N1CCCC1 | -54.7%
O=C1CC(NS(=O)(=O)c2cc(F)ccc2F)CN1c1ccc2c(c1)OCCO2 (stereo not shown) | -4.13%
COCCN(C(=O)C1CC1)c1nnc(-c2cccc(C)c2)s1 | -6.82%
COc1cccc(CN2CCCC(C(=O)c3ccc4c(c3)OCO4)C2)c1O (stereo not shown) | -65.5%
Brc1ccccc1CN1CCN(Cc2c[nH]c3ccccc23)CC1.O=C(O)C(=O)O | -20.1%
COc1cccc(-c2nc(CS(=O)(=O)CC(=O)NCCc3ccccc3)c(C)o2)c1 | 0.232%
CCOc1ccc(CN2CCC(n3nccc3NC(=O)c3ccccc3OC)CC2)cc1 | -82.8%
C=CCNCCCOc1ccc(Cl)cc1Br.O=C(O)C(=O)O | -42.6%

Compound | hERG current change (%, negative = inhibition) at 10uM
O=C(COC(=O)C1CCCN1C(=O)c1cccs1)Nc1ccc2c(c1)OCO2 (stereo not shown) | -11.9%
Cc1cccc(Nc2sc(C(=O)c3cc4cc(Cl)ccc4o3)c(N)c2C#N)c1 | -2.78%
CCCCn1nnnc1SCC(=O)NNC(=O)C1CCCCC1 | -1.79%
COCCNC(=S)N(CCCN(C)C)Cc1cc2cc3c(cc2[nH]c1=O)OCCO3 | 24.9%
CC(C)=NN/C(N)=N/C(=S)Nc1ccc(C)cc1 | -3.24%
COc1ccc(C(CNC(=O)c2ccc(-c3cccc(C(F)(F)F)c3)o2)N2CCOCC2)cc1 (stereo not shown) | -6.09%
COc1ccc(C)cc1NC(=O)C(c1ccccc1)N1CCNC(=O)C1 (stereo not shown) | -5.31%
O=C1CCCC(=O)C1=C1SCCCS1 | -5.96%
O=c1cc(-c2ccccc2)[nH]c2ccccc12 | -11.4%
O=C(Nc1ccccc1Oc1ccccc1)C1CC1 | 12.2%
CCN(Cc1ccccc1)C1CCN(Cc2ccc(SC)cc2)CC1.O=C(O)C(=O)O | -69.3%
O=C(CCCc1ccccc1)c1ccccc1 | 18.5%
CCOC(=O)c1ccc(CN2Cc3ccccc3C2=O)cc1 | 2.17%
O=[N+]([O-])c1cc(C(F)(F)F)cc([N+](=O)[O-])c1NCCN1CCNCC1 | 4.88%
COc1ccccc1N1CCN(C2CCCN(C(=O)c3cc(C)oc3C)C2)CC1 (stereo not shown) | -3.28%
Cc1nc(-c2cccnc2)sc1C(=O)N/N=C/c1ccccc1Cl | -75.5%
COc1cccc(/C=C2/C(=O)NN(c3ccc(C)c(C)c3)C2=O)c1 | -3.01%
Cn1c(=O)[nH]c(=O)c2c1nc(N1CCN(Cc3ccccc3)CC1)n2CCSc1ncccn1 | -25.7%
CCOC(=O)C(=CNc1ccc2c(c1)nnn2-c1ccc(Cl)cc1)C(=O)OCC | -5.02%
CCC1=C2CC[C@H]3C(=O)N(CC)C(=O)[C@H]3[C@H]2[C@@]2(Cc3ccccc3)C(=NCCOC)OC(=O)N2C1=O | 10%
O=C(CSc1nc2ccccc2n1Cc1ccccc1)N/N=C/c1ccco1 | -60.7%
OC[C@@H]1CCCN1Cc1cn(-c2ccccc2)nc1-c1ccc2c(c1)OCO2 | -24.2%
CN(Cc1ccc(OCC(O)CN(C)Cc2ccccc2)cc1)Cc1nccn1C (stereo not shown) | -4.14%
Cc1cc(N2CCN(c3ccccc3)CC2)nc(-n2nc(C)cc2C)n1 | -63.2%
Cc1oc(-c2ccccc2Cl)nc1CN1CCCCC1CO (stereo not shown) | -20.5%
COc1ccc(Cn2c(=S)[nH]c3cc(OC)c(OC)cc3c2=O)cc1 | 20.4%
Cc1ccc(Oc2ccc(OCC(=O)NC(C)C(=O)O)cc2)cc1 (stereo not shown) | -25.1%

Compound | hERG current change (%, negative = inhibition) at 10uM
C/C(=N\NC(=O)c1ccc2c(c1)OCO2)c1ccc(O)cc1 | 13.1%
COC(=O)C1=C(C(=O)OC)[C@@H]2N(C)c3ccccc3[C@@]23C[C@@H](C(=O)OC)N(C(=O)COCc2ccccc2)C3=N1 | -9.16%
CCn1c(SCC(=O)c2ccc(OC)cc2)nnc1C1CC1 | 6.73%
O=C(c1ccc(F)cc1)N1CCC(C(=O)N2CCN(S(=O)(=O)c3ccccc3Br)CC2)CC1 | -32.6%
COc1ccccc1C(=O)N(C1=NC(C)CS1)c1ccc(Cl)cc1 (stereo not shown) | 7.94%
O=C(CCCCCCN1C(=O)c2ccccc2C1=O)Nc1nccs1 | 12.2%
Cc1cc(C)cc(NC(=O)CN2CCC(NC(=O)c3cccc(F)c3)CC2)c1 | -39%
COc1cccc(N2C(=O)/C(=C/c3ccc(C)o3)C(=O)NC2=S)c1 | 15%
Cc1ccc(S(=O)(=O)N(CCC(=O)O)c2ccccc2)cc1 | -10.5%
O=C(N1CCN(c2ccccc2)CC1)C1(S(=O)(=O)c2ccc(Cl)cc2)CC1 | -42.1%
CN1CCN(c2ccccc2NC(=O)c2ccccc2F)CC1 | -70.8%
COc1ccc(NC(=O)CSc2nnc(-c3cccs3)n2Cc2ccco2)cc1OC | -60.6%
Fc1ccc(/C=N/NC(=S)Nc2ccc(Cl)cc2)cc1F | 9.62%
Cn1c(NCc2cccc(Br)c2)nc2ccccc21 | -22.2%
CC1CN(C(=O)CCC(=O)NCc2ccccc2)c2ccccc2O1 (stereo not shown) | 0.256%
COc1ccc2cc(C(=O)C3CCCN(C(=O)CCc4ccccn4)C3)ccc2c1 (stereo not shown) | -45.2%
Cc1ccccc1OCC(O)Cn1c(=N)n(CCN2CCOCC2)c2ccccc21.Cl (stereo not shown) | -61.5%
O=C(NC1CCOC1)c1ccc(OC2CCN(CCc3ccccc3)CC2)cc1 (stereo not shown) | -39.8%
Cc1cc(C)c(S(=O)(=O)N2CCN(C(=O)c3ccc4c(c3)OCO4)CC2)c(C)c1 | -31.4%
CC(C)Cn1nc(C(=O)Nc2cccc(S(=O)(=O)N3CCCC3)c2)c2ccccc2c1=O | -7.01%
CCCCn1cnc2sc3c(c2c1=N)CCCC3 | -52.1%
O=C(NC1CCCCC1)C(c1cccs1)N(Cc1cccs1)C(=O)c1cccs1 (stereo not shown) | -12.2%
O=C(O)/C=C/c1ccc2ccccc2n1 | 2.35%
CSc1ccc(-c2nc(CN(C)C3CCOC3)c(C)o2)cc1 (stereo not shown) | -31.4%
COc1cccc2sc(N(CCCN(C)C)C(=O)c3ccc(S(=O)(=O)N4CCc5ccccc5C4)cc3)nc12.Cl | 3.58%
